Calls of active or inactive are those of the source. Unless noted, the rule behind the calls is not given here.
Tests used:
[1] = liver-stage malaria parasite load reduction – cell-based, known kinase inhibitor set, luminescence, hepatoma host viability (AID 624392); conditions: Plasmodium liver stage in hepatoma cells, luciferase luminescence, concentration not given here; liver cell % of control: measured here: host liver cell viability; parasite % of control: stronger effect = lower value;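 note: infected cells incubated roughly two days before readout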
[2] = altered dexamethasone sensitivity, NF-kB reporter, cell-based, luciferase, IL-1B stimulus (AID 624486); conditions: IL-1B + dexamethasone, luminescence; percent of negative control (+Dex): actives lie on both sides, concentration not given here; z-score: measured here: IL-1B alone, no Dex;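 for percent of negative control (+Dex): 100% = mean signal of vehicle control wells on the plate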
[3] = C. elegans survival during P. aeruginosa infection – whole organism (AID 651566);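 note: tested at 14 µM; sign flipped so higher z means a lower ratio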; conditions: C. elegans killed by P. aeruginosa, survival ratio
[4] = pro-inflammatory signaling induction in mouse macrophages – cell-based, murine, luminescence (AID 652131); conditions: murine macrophage pro-inflammatory reporter, stronger effect = higher value
[5] = molecular target: Cellular tumor antigen p53 (Homo sapiens) (UniProt P04637); assay: GFP-p53 level modulators in HPV16+ cells – imaging, known kinase inhibitor set, EGFP/DsRed ratio (AID 1053116); conditions: GFP-p53 stability, stronger effect = higher value; EGFP object count: measured here: GFP-p53 positive objects count;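 note: cells exposed to compounds for 24 h at 37 °C before reading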
[6] = inducers of IRF3 signaling, differentiated THP-1 – cell-based, PMA-stimulated THP-1, luminescence (AID 1053176); conditions: PMA-differentiated THP-1, IRF3 reporter luminescence; stronger effect = higher value
[7] = MELAS cybrid and Rieske KO viability enhancers – cell-based, MELAS cybrids, Rieske KO mouse fibroblasts, CellTiter-Glo, primary screen (AID 1508586;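 active = mean z-score across replicates of 1.96 or higher in either the MELAS or the Rieske mutant cell line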;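 note: z relative to plate mean and SD of compound and empty wells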); conditions: low glucose
[8] = MELAS cybrid survival, CellTiter-Glo 48 h, stronger effect = higher value
[9] = Rieske KO mouse fibroblast survival, CellTiter-Glo 72 h

Chain of Cellular tumor antigen p53 (Homo sapiens) (P04637 whole entry, looked up): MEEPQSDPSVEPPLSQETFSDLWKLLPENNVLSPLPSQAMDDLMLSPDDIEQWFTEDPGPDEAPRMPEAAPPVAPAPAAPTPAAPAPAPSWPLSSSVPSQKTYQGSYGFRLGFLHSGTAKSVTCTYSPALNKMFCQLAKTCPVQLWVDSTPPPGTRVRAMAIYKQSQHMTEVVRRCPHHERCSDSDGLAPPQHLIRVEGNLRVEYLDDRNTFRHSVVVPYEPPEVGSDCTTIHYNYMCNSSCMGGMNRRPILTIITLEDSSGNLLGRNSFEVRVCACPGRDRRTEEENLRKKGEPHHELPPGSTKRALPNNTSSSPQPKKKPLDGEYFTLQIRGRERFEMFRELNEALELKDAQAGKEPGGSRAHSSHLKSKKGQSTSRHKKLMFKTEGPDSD

| SMILES | liver cell % of control [1] | parasite % of control [1] | percent of negative control (+Dex) [2] | z-score [2] | z-score [3] | z-score [4] | EGFP object count [5] | EGFP/DsRed ratio [5] | fraction signal [6] | z-score [7, 8] | z-score [7, 9] |
| --- | --- | --- | --- | --- | --- | --- | --- | --- | --- | --- | --- |
| CC(=O)Nc1cccc(C#Cc2cncnc2Nc2ccc(OCc3cccc(F)c3)c(Cl)c2)n1 | 82.2% | 102% (inactive) | 68% (inactive) | -2.19 | 0.02 (inactive) | 0.499 (inactive) | 6.5 | 0.198 (inactive) | -0.0035 (inactive) | 0.392 (inactive) | -0.337 |
| COc1cc(N2CCN(C(C)C)CC2)ccc1Nc1nc(Nc2cccc3ncccc23)c2cc[nH]c2n1 | 96.4% | 180% (inactive) | 92.5% (inactive) | -0.235 | 0.32 (inactive) | -0.489 (inactive) | 1 | 0.00687 (inactive) | -0.0005 (inactive) | -1.02 (inactive) | -0.0497 |
| CC1=C(C(=O)Nc2ccc3n[nH]c(C)c3c2)C(c2ccc(C(F)(F)F)cc2)CC(=O)N1 (centres undefined) | 99.2% | 202% (inactive) | 82.5% (inactive) | -1.14 | 0.355 (inactive) | -0.104 (inactive) | 2.5 | 0.0851 (inactive) | -0.006 (inactive) | -0.0625 (inactive) | -0.632 |
| COc1cccc(-n2ncc3c(N/N=C/c4ccncc4)ncnc32)c1 | 106% | 21.2% (inactive) | 156% (active) | 0.175 | 0.485 (inactive) | 0.337 (inactive) | 14 | 0.38 (inactive) | 0.0245 (inactive) | -0.213 (inactive) | 0.531 |
| O=C(NC1NNC2CC(c3ccccc3)CCC21)C1CC1 (centres undefined) | 191% | 74.3% (inactive) | 104% (inactive) | 0.375 | -1.73 (inactive) | 0.532 (inactive) | 2.5 | 0.139 (inactive) | 0.012 (inactive) | -0.677 (inactive) | -0.221 |
| COc1ccc(-c2ccc3c(NC(=O)C4CC4)n[nH]c3n2)cc1 | 119% | 77.2% (inactive) | 130% (inactive) | 2.11 | 0.15 (inactive) | 2.53 (inactive) | 6 | 0.0694 (inactive) | 0.0035 (inactive) | 1.36 (inactive) | 0.0157 |
| c1ccc(Oc2ccc(Nc3ncc(-c4ccccc4)o3)cc2)cc1 | 103% | 102% (inactive) | 110% (inactive) | 1.91 | 0.1 (inactive) | 3.61 (inactive) | 4.5 | 0.122 (inactive) | 0.0065 (inactive) | -0.198 (inactive) | -0.417 |
| CNC(=O)c1sc(-n2cnc3cc(OC)c(OC)cc32)cc1OCc1ccccc1C(F)(F)F | 124% | 77.7% (inactive) | 68.5% (inactive) | -0.645 | -0.51 (inactive) | -0.587 (inactive) | 5.5 | 0.105 (inactive) | -0.005 (inactive) | -0.801 (inactive) | -0.0583 |
| C[C@@H](Oc1cc(-n2cnc3ccc(OCC4CCN(C)CC4)cc32)sc1C(N)=O)c1ccccc1Cl | 73.4% | 117% (inactive) | 104% (inactive) | -0.185 | -0.885 (inactive) | -2.53 (inactive) | 7 | 0.174 (inactive) | -0.009 (inactive) | -0.19 (inactive) | 0.83 |
| Fc1ccc(Nc2nccc(-c3c(-c4ccc(C(F)(F)F)cc4)nn4ncccc34)n2)cc1F | 121% | 125% (inactive) | 94.5% (inactive) | 0.25 | 0.135 (inactive) | -0.216 (inactive) | 5.5 | 0.0976 (inactive) | 0.008 (inactive) | -0.717 (inactive) | -0.174 |
| COc1ccc(-c2cc3c(N)ncnc3o2)cc1 | 106% | 203% (inactive) | 118% (inactive) | 2.92 | 0.775 (inactive) | 1.8 (inactive) | 6.5 | 0.215 (inactive) | -0.014 (inactive) | 1.14 (inactive) | 0.359 |
| Nc1nccc(-c2c(-c3ccc(F)cc3)nn3cc(C(F)(F)F)ccc23)n1 | 111% | 130% (inactive) | 107% (inactive) | 1.32 | -0.745 (inactive) | -0.016 (inactive) | 5.5 | 0.148 (inactive) | -0.0075 (inactive) | -0.218 (inactive) | -0.148 |
| NS(=O)(=O)c1cccc(-c2ccc3c(NC(=O)C4CC4)n[nH]c3c2)c1 | 97.5% | 241% (inactive) | 90.5% (inactive) | 0.225 | -0.22 (inactive) | -0.069 (inactive) | 4 | 0.0329 (inactive) | -0.0015 (inactive) | -0.0262 (inactive) | -0.475 |
| COc1cccc(COc2cc(-n3cnc4ccccc43)sc2C(N)=O)c1 | 95% | 99.6% (inactive) | 87% (inactive) | -0.845 | 1.31 (inactive) | -0.593 (inactive) | 4 | 0.0452 (inactive) | -0.006 (inactive) | -0.15 (inactive) | 0.0931 |
| COc1cc(/C=N/Nc2ncnc3c2cnn3Cc2ccccc2)ccc1O | 94.9% | 99.3% (inactive) | 85% (inactive) | -0.18 | -0.52 (inactive) | 1.23 (inactive) | 100 | 1.43 (active) | 0.0995 (inactive) | 1.43 (inactive) | 0.207 |
| CS(=O)(=O)CCNCc1cc(-c2cc3c(Nc4ccc(OCc5cccc(F)c5)c(Cl)c4)ncnc3s2)cs1 | 91.2% | 132% (inactive) | 79.5% (inactive) | -0.645 | 0.375 (inactive) | 0.207 (inactive) | 4.5 | 0.11 (inactive) | -0.0035 (inactive) | -0.394 (inactive) | -0.666 |
| CCN(CC)Cc1ccc(Nc2nccc(-c3cnn4ncccc34)n2)cc1 | 52.3% | 12.5% (active) | 3% (active) | -9.2 | -0.59 (inactive) | -2.04 (inactive) | 3 | 0.0517 (inactive) | 0.0075 (inactive) | 0.539 (inactive) | 1.65 |
| CCN(CC)S(=O)(=O)c1ccc(OC)c(Nc2ncc(-c3ccccc3)o2)c1 | 168% | 80% (inactive) | 91% (inactive) | 0.485 | -0.36 (inactive) | -0.177 (inactive) | 3 | 0.245 (inactive) | -0.012 (inactive) | -0.446 (inactive) | -0.197 |
| Cc1cccc(C2NNCC2c2ccc3ncccc3n2)n1 (centres undefined) | 89.8% | 104% (inactive) | 58.5% (inactive) | -3.81 | 0.465 (inactive) | 0.276 (inactive) | 4 | 0.132 (inactive) | 0.0035 (inactive) | 0.0567 (inactive) | -0.176 |
| COc1ccc(-c2ccncc2)cc1C(N)=O | 85.3% | 135% (inactive) | 90% (inactive) | -0.52 | 0.46 (inactive) | 0.337 (inactive) | 4 | 0.12 (inactive) | -0.004 (inactive) | -0.169 (inactive) | -0.232 |
| COc1cc2c(cc1Nc1nc(Nc3ccsc3C(N)=O)c3cc[nH]c3n1)N(C(=O)CN(C)C)CCC2 | 54.7% | 369% (inactive) | 95.5% (inactive) | -0.185 | -0.225 (inactive) | 2.59 (inactive) | 1.5 | 0.0536 (inactive) | -0.007 (inactive) | 2.79 (active) | 10.1 |
| CCn1cc(-c2ccnc3[nH]ccc23)c(-c2cccc(NC(=O)Nc3ccc(OCc4ccccc4)cc3)c2)n1 | 76% | 95.6% (inactive) | 93.5% (inactive) | 0.135 | -1.14 (inactive) | -1.24 (inactive) | 6.5 | 0.11 (inactive) | -0.0115 (inactive) | 0.828 (inactive) | 0.137 |
| CCCN1CCCC(c2ccc(Nc3nc(Nc4cc(F)ccc4C(N)=O)c4cc[nH]c4n3)c(OC)c2)C1 (centres undefined) | 71% | 101% (inactive) | 73.5% (inactive) | -2.44 | 1.62 (inactive) | -0.56 (inactive) | 50.5 | 0.576 (inactive) | -0.003 (inactive) | -0.991 | 4.23 |
| NS(=O)(=O)c1ccc(N=Nc2c(O)[nH]c3ccc(C(=O)NCCc4cnc[nH]4)cc23)cc1 | 82.2% | 110% (inactive) | 85.5% (inactive) | -0.045 | -1.15 (inactive) | -0.108 (inactive) | 7.5 | 0.141 (inactive) | -0.0145 (inactive) | 0.0573 (inactive) | -0.291 |
| CCCN(CCS(C)(=O)=O)Cc1ccc(-c2ccc3ncnc(Nc4ccc(OCc5cccc(F)c5)c(Cl)c4)c3c2)o1 | 100% | 108% (inactive) | 74.5% (inactive) | -1.22 | 1.21 (inactive) | 1.79 (inactive) | 4.5 | 0.083 (inactive) | -0.0115 (inactive) | -0.517 (inactive) | -0.151 |
| O=C1NC(=O)C(c2cccc(Cl)c2)=C1Nc1ccc(O)c(Cl)c1 | 112% | 102% (inactive) | 93% (inactive) | 0.42 | -0.775 (inactive) | 0.127 (inactive) | 5 | 0.0621 (inactive) | -0.0075 (inactive) | -1.05 (inactive) | -0.373 |
| O=C(O[C@H]1CN[C@H](C#Cc2cc3ncnc(Nc4ccc(OCc5cccc(F)c5)c(Cl)c4)c3s2)C1)N1CCOCC1 | 89.4% | 117% (inactive) | 74.5% (inactive) | -1.65 | 0.44 (inactive) | -0.505 (inactive) | 4.5 | 0.0369 (inactive) | -0.0095 (inactive) | -0.421 (inactive) | -0.498 |
| COc1cccc(-n2ncc3c(N/N=C/c4ccc(C(=O)NCCN(C)C)cc4)ncnc32)c1 | 77.1% | 68.4% (inactive) | 104% (inactive) | 0.67 | -0.295 (inactive) | 0.961 (inactive) | 7 | 0.117 (inactive) | -0.0045 (inactive) | -0.557 (inactive) | 0.745 |
| COc1ccccc1-c1cc(/C=C2\C(=O)Nc3ncc(Br)cc32)cc(Br)c1O | 102% | 116% (inactive) | 96% (inactive) | -0.115 | 0.69 (inactive) | -0.578 (inactive) | 1 | 0.142 (inactive) | 0.0015 (inactive) | -0.581 (inactive) | -0.341 |
